Data as given in PubChem BioAssay (Tox21).
Results filed as inconclusive are left out. Values without a mark were called inactive. The source made the active and inactive calls. The call rests on the fitted dose curve; in most records, active means well fitted cell-killing curve with a large enough effect in the repeat runs; inconclusive means weak or mixed curves, or effect the other way; inactive means no such curve, though single readings can be large or run the other way.

Experiment: qHTS assay to identify small molecule agonists of the estrogen receptor alpha (ER-alpha) signaling pathway in the presence of an antagonist - cell viability counter screen (AID 1259386);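 further: cells exposed to compounds for 22 h at 37 °C before the viability read; nearly all actives have a fitted effect of over 30% in size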
Conditions: VM7Luc4E2 viability, CellTiter-Fluor fluorescence, 22 h; series mostly up to 92.4 µM; activity change, negative = cytotoxicity: at the top concentration
Description: National Center for Advancing Translational Sciences [NCATS]
NIH Chemical Genomics Center [NCGC]
U.S. Environmental Protection Agency [EPA]
National Institutes of Environmental Health Sciences [NIEHS]
National Toxicology Program [NTP]
U.S. Food and Drug Administration [FDA]
Estrogen receptor (ER), a member of nuclear hormone receptor plays an important role in development, metabolic homeostasis and reproduction. Two subtypes of ER, ER-alpha and ER-beta, have similar expression patterns with some uniqueness in both types. Endocrine disrupting chemicals (EDCs) and their interactions with steroid hormone receptors like ER causes disruption of normal endocrine function. Therefore, it is important to understand the effect of environmental chemicals in ER signaling pathway. For identifying ER agonists, VM7Luc4E2 cell line has been used in the current assay.
VM7Luc4E2 cell line (provided by Denison MS, University of California) endogenously expresses full-length ER-alpha and is stably transfected with a plasmid containing four estrogen responsive elements (ERE) upstream of a luciferase reporter gene. This current screening for measuring luciferase reporter gene activity using VM7Luc4E2 cells against Tox21 10K library collection is a confirmation study on agonist mode screening in presence of ER-antagonist (ICI-182,780) at 10.0nM final concentration. The cytotoxicity of the compounds was tested in parallel by measuring the cell viability using CellTiter-Fluor assay system (Promega, Madison, WI) in the same wells.
Tox21 Assay Protocol Summary:
VM7Luc4E2 cells were cultured in phenol red free assay medium containing 10% charcoal stripped FBS for 5 days prior to the assay. The cells were dispensed at 4,000 cells in 4uL of assay medium per well into white wall/solid-bottom 1536-well plates (Corning Life Sciences, Corning, NY) using a Multidrop Combi (Thermo Fisher Scientific Inc., Waltham, MA) dispenser. After the assay plates were incubated at 37C and 5% CO2 for 24hr, 1uL of 10.0nM (final concentration) ICI-182,780 or assay buffer was added using two separate tips of Flying Reagent Dispenser (FRD, Aurora Discovery, San Diego, CA). Then 23nL of compounds dissolved in DMSO at 15 concentrations and positive controls or DMSO only was transferred to the assay plates by a Pintool station (Wako, San Diego, CA). The assay plates were incubated at 37C and 5% CO2 for 22hr. After 21hr incubation at 37C, 1uL/well CellTiter-Fluor reagent (Promega Corporation, Madison, WI) was added to each well using FRD and after 1hr incubation at 37C and 5% CO2, the fluorescence signal was measured on ViewLux plate reader (PerkinElmer, Shelton, CT).
On the % scale 0 is the no-effect control and ±100 the full control effect; potency means the concentration at half of the fitted maximal effect.

| Structure (SMILES) | Potency | activity change, negative = cytotoxicity |
| --- | --- | --- |
| Cc1cc(C)c(S(=O)(=O)O)cc1N=Nc1cc(S(=O)(=O)O)c2ccccc2c1O | 27.3 µM (active) | – |
| Cn1sccc1=O | inactive | – |
| CCCOc1ccc2nc(NC(=O)OC)[nH]c2c1 | – | 1.46% [at 42.5 µM] |
| NCCCN(CCO)CCO | – | 0.878% |
| CC(C)(Oc1ccc(Cl)cc1)C(=O)OCCCOC(=O)C(C)(C)Oc1ccc(Cl)cc1 | – | -3.4% [at 42.5 µM] |
| Cc1ncsc1CCO | – | -0.939% |
| O=C1Nc2cc(Cl)ccc2Oc2ccccc21 | – | 8.86% [at 42.5 µM] |
| CC(=O)/C(C)=C/C1C(C)=CCCC1(C)C (stereo not given) | – | -2.99% |
| NCCCOCCOCCOCCCN | – | -12.8% |
| CC/C(=C\C(=N/O)C(N)=O)C(C)[N+](=O)[O-] (stereo not given) | – | -3.21% |
| Cc1ccc(C(C)c2ccc(C)c(C)c2)cc1C | – | -0.514% |
| c1ccc(CNCc2ccccc2)cc1 | – | -5.91% |
| COc1ccc(C(C)=O)cc1 | – | 1.64% |
| C=CC[N+]1([C@H]2C[C@H]3[C@@H]4CC[C@H]5C[C@H](OC(C)=O)[C@@H](N6CCCCC6)C[C@]5(C)[C@H]4CC[C@]3(C)[C@H]2OC(=O)CC)CCCCC1 | – | -10.8% [at 42.5 µM] |
| Nc1ccc(C(=O)Nc2ccccc2N)cc1 | – | 3.73% [at 42.5 µM] |
| Nc1nc(CC(=O)O)cs1 | – | -1.45% |
| CC(C)NCC(O)c1cc(O)cc(O)c1 (stereo not given) | – | 7.34% [at 42.5 µM] |
| Cn1c(=O)c2c(ncn2CC(O)CO)n(C)c1=O (stereo not given) | – | 1.81% [at 42.5 µM] |
| CC(=O)O[C@H]1C[C@@H]2CC[C@@H]3[C@H](CC[C@@]4(C)[C@H]3C[C@H]([N+]3(C)CCCCC3)[C@@H]4OC(C)=O)[C@@]2(C)C[C@@H]1N1CCCCC1 | – | 3.62% [at 42.5 µM] |
| CCCCCCOC(=O)CCC | – | 4.18% |

| Structure (SMILES) | Potency | activity change, negative = cytotoxicity |
| --- | --- | --- |
| CCN(CC)CCc1nc(-c2ccccc2)no1 | – | 1.57% [at 42.5 µM] |
| CC(=O)O[C@@H]1C(=O)O[C@@H]2[C@H]1OC(=O)[C@@H]2OC(C)=O | – | 5.9% [at 42.5 µM] |
| Cc1ccc(C(N)=O)cc1N | – | 0.993% |
| O=C(O)/C=C/c1cnc[nH]1 | – | 5.08% |
| CCC(C)N(C)C(=O)c1cc2ccccc2c(-c2ccccc2Cl)n1 (stereo not given) | – | -2.91% [at 42.5 µM] |
| CC(=O)[C@@]1(O)CC[C@H]2[C@@H]3C[C@H](C)C4=CC(=O)CC[C@]4(C)[C@H]3CC[C@@]21C | – | 5.49% [at 42.5 µM] |
| CC(=O)Nc1ccc(/C=N/NC(N)=S)cc1 | – | -0.0798% [at 42.5 µM] |
| O=C(O)COC(=O)Cc1ccccc1Nc1c(Cl)cccc1Cl | – | 0.501% [at 42.5 µM] |
| CCCC[C@H]1CN(CC2CCOCC2)C(=O)OC12CCN(C1(C)CCN(C(=O)c3c(C)ncnc3C)CC1)CC2 | – | 1.44% |
| CCN(CC)C(C)=O | – | 3.69% |
| CCCCCc1ccc(N)cc1 | – | 0.809% |
| CC(C(=O)O)c1ccc(-c2ccccc2)c(F)c1 (stereo not given) | – | 1.16% |
| COc1ccccc1OC(=O)Oc1ccccc1OC | – | 0.767% [at 42.5 µM] |
| CC(C)c1ccccc1C(C)C | – | -9.7% |
| CC(C)c1cccc(C(C)C)c1NC(=O)NS(=O)(=O)c1cc(C(C)(C)O)co1 | – | -2.92% |
| O=C(Nc1ccccc1)OCC(CN1CCCCC1)OC(=O)Nc1ccccc1 (stereo not given) | – | -0.959% [at 42.5 µM] |
| Cl/C(=C\n1cncn1)c1ccc(Cl)cc1Cl | – | -0.535% [at 42.5 µM] |
| CCCCCOC(=O)COc1cc(N2C(=O)C3=C(CCCC3)C2=O)c(F)cc1Cl | – | -5.25% |
| CC(C)(C)c1cc(CO)cc(C(C)(C)C)c1O | – | -1.35% |
| CNCC[C@@H](Oc1ccccc1C)c1ccccc1 | – | -2.64% [at 42.5 µM] |
